Measurements from PubChem BioAssay (Tox21).
Results filed as inconclusive are left out. Activity calls are given as the source filed them. Calls come from the whole dose curve; as a rule, active = well fitted curve in the direction sought with a large enough effect in the repeat runs; inconclusive = weak or mixed curves; inactive = no such curve, though single readings can be large; an effect the other way counts as inactive or inconclusive.

Key:
[1] = qHTS RealTime-Glo MT Cell Viability Assay in HEK293 cells - 16 hour (AID 1224872); note: nearly all actives have a fitted effect of over 50% in size; note: potency is the fitted concentration of half-maximal effect; for activity change, negative = cytotoxicity: top concentration of the series differs between compounds
How it was run: (§1)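 HEK293 cells were seeded at 600 cells/well together with NanoLuc luciferase and cell-permeant prosubstrate, preincubated 5 h at 37 C/5% CO2, then given compound in DMSO by pintool. Luminescence from viable-cell prosubstrate reduction was read repeatedly over 40 h.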

[2] = qHTS RealTime-Glo MT Cell Viability Assay in HepG2 cells - 8 hour (AID 1224873); note: nearly all actives have a fitted effect of over 55% in size
How it was run: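 Real-time viability: cells seeded at 600 per well together with NanoLuc and cell-permeant prosubstrate, compounds added after 5 h incubation. Luminescence tracked at 0, 8, 16, 24, 32 and 40 h of exposure.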

[3] = qHTS RealTime-Glo MT Cell Viability Assay in HEK293 cells - 40 hour (AID 1224874); conditions: RealTime-Glo luminescence; max response: stronger effect = lower value; note: nearly all actives have a fitted effect of over 50% in size; note: potency is the fitted concentration of half-maximal effect
How it was run: (§2)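 Tox21 screen in HEK293 using RealTime-Glo MT chemistry, with cells and reagent co-dispensed. Luminescence proportional to viable cell number was captured at intervals during 40 h compound exposure at 37 C.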

[4] = A CellTox Green Cytotoxicity Assay to monitor cytotoxicity in HEK293 cells - 24 hour (AID 1224875); note: series mostly up to about 77 µM; nearly all actives have a fitted effect of over 45% in size
How it was run: (§3)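 Seeding of HEK293 cells together with cytotoxicity dye preceded a 5 h incubation at 37 C/5% CO2. Test compounds in DMSO were then added and fluorescence monitored across 40 h.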

[5] = A CellTox Green Cytotoxicity Assay to monitor cytotoxicity in HepG2 cells - 16 hour (AID 1224876); note: nearly all actives have a fitted effect of over 45% in size; note: potency is the fitted concentration of half-maximal effect
How it was run: (§4)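 Nonlytic assay: viable cells exclude the dye, so fluorescence scales with cell death. HepG2 at 600 cells/well, compounds added after 5 h, signal read across 40 h.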

[6] = qHTS RealTime-Glo MT Cell Viability Assay in HEK293 cells - 0 hour (AID 1224880); note: nearly all actives have a fitted effect of over 45% in size; note: potency is the fitted concentration of half-maximal effect; for activity change, negative = cytotoxicity: top concentration of the series differs between compounds
How it was run: as §2

[7] = A CellTox Green Cytotoxicity Assay to monitor cytotoxicity in HepG2 cells - 0 hour (AID 1224882); note: nearly all actives have a fitted effect of over 35% in size
How it was run: as §4

[8] = A CellTox Green Cytotoxicity Assay to monitor cytotoxicity in HEK293 cells - 8 hour (AID 1224884); note: nearly all actives have a fitted effect of over 35% in size; note: potency is the fitted concentration of half-maximal effect
How it was run: as §3

[9] = qHTS RealTime-Glo MT Cell Viability Assay in HepG2 cells - 16 hour (AID 1224885); note: nearly all actives have a fitted effect of over 50% in size
How it was run: (§5)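 HepG2 cells were seeded at 600 cells/well together with NanoLuc luciferase and a cell-permeant prosubstrate, preincubated 5 h at 37 C/5% CO2, then pin-dosed with compounds in DMSO. Nonlytic luminescence from viable cells was read at each time point.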

[10] = qHTS RealTime-Glo MT Cell Viability Assay in HEK293 cells - 24 hour (AID 1224886); note: nearly all actives have a fitted effect of over 50% in size; note: potency is the fitted concentration of half-maximal effect; for activity change, negative = cytotoxicity: top concentration of the series differs between compounds
How it was run: as §1

[11] = A CellTox Green Cytotoxicity Assay to monitor cytotoxicity in HEK293 cells - 16 hour (AID 1224888); note: nearly all actives have a fitted effect of over 35% in size; note: potency is the fitted concentration of half-maximal effect
How it was run: as §3

[12] = qHTS RealTime-Glo MT Cell Viability Assay in HepG2 cells - 0 hour (AID 1224889); note: nearly all actives have a fitted effect of over 50% in size; note: potency is the fitted concentration of half-maximal effect
How it was run: as §5

[13] = A CellTox Green Cytotoxicity Assay to monitor cytotoxicity in HepG2 cells - 8 hour (AID 1224890); note: nearly all actives have a fitted effect of over 45% in size; note: potency is the fitted concentration of half-maximal effect
How it was run: as §4

[14] = qHTS RealTime-Glo MT Cell Viability Assay in HepG2 cells - 32 hour (AID 1224877); note: nearly all actives have a fitted effect of over 55% in size
How it was run: as §5

[15] = A CellTox Green Cytotoxicity Assay to monitor cytotoxicity in HepG2 cells - 24 hour (AID 1224878); note: nearly all actives have a fitted effect of over 45% in size; note: potency is the fitted concentration of half-maximal effect
How it was run: as §4

[16] = A CellTox Green Cytotoxicity Assay to monitor cytotoxicity in HepG2 cells - 40 hour (AID 1224879); note: nearly all actives have a fitted effect of over 40% in size; note: potency is the fitted concentration of half-maximal effect
How it was run: as §4

[17] = A CellTox Green Cytotoxicity Assay to monitor cytotoxicity in HEK293 cells - 32 hour (AID 1224881); note: nearly all actives have a fitted effect of over 40% in size; note: potency is the fitted concentration of half-maximal effect
How it was run: as §3

[18] = A CellTox Green Cytotoxicity Assay to monitor cytotoxicity in HepG2 cells - 32 hour (AID 1224883); note: nearly all actives have a fitted effect of over 50% in size; note: potency is the fitted concentration of half-maximal effect
How it was run: as §4

[19] = qHTS RealTime-Glo MT Cell Viability Assay in HEK293 cells - 8 hour (AID 1224887); note: nearly all actives have a fitted effect of over 50% in size; note: potency is the fitted concentration of half-maximal effect; for activity change, negative = cytotoxicity: top concentration of the series differs between compounds
How it was run: as §2
% is set by controls: 0 for no effect and ±100 for the full control effect.

CC(CN(CCN(CC(C)OCCO)CC(C)OCCO)CC(C)OCCO)OCCO (stereo not given)
inactive: Potency [2] | Potency [4] | Potency [5] | Potency [6] | Potency [7] | Potency [8] | Potency [9] | Potency [11] | Potency [12] | Potency [13]
active: Potency [1] 18.8 µM | Potency [3] 23.7 µM | Potency [10] 23.7 µM

Cc1cc(CCCOc2c(C)cc(-c3noc(C(F)(F)F)n3)cc2C)on1
inactive: Potency [2] | Potency [4] | Potency [5] | Potency [14] | Potency [15] | Potency [16] | Potency [6] | Potency [17] | Potency [7] | Potency [18] | Potency [8] | Potency [9] | Potency [11] | Potency [13]

Cc1c(C2(c3cc(Br)c(O)c(Br)c3C)OS(=O)(=O)c3ccccc32)cc(Br)c(O)c1Br
inactive: Potency [2] | Potency [4] | Potency [5] | Potency [14] | Potency [15] | Potency [16] | Potency [17] | Potency [7] | Potency [18] | Potency [8] | Potency [9] | Potency [10] | Potency [11] | Potency [13]
active: Potency [6] 15 µM | Potency [12] 13.4 µM

O=C1c2ccccc2C(=O)c2c(O)ccc(O)c21
inactive: Potency [1] | Potency [2] | max response [3] 5.32% | Potency [14] | Potency [6] | Potency [7] | Potency [9] | Potency [10] | Potency [19] | Potency [12]
active: Potency [5] 24.5 µM | Potency [15] 24.5 µM | Potency [16] 24.5 µM | Potency [18] 24.5 µM | Potency [8] 27.5 µM | Potency [11] 30.9 µM | Potency [13] 21.9 µM

O=[N+]([O-])c1ccc2ncccc2c1
inactive: Potency [1] | Potency [2] | Potency [4] | Potency [5] | Potency [14] | Potency [15] | Potency [16] | Potency [6] | Potency [17] | Potency [7] | Potency [18] | Potency [8] | Potency [9] | Potency [10] | Potency [19] | Potency [11] | Potency [12] | Potency [13]

CC(=O)Oc1cccc(O)c1
inactive: Potency [1] | Potency [2] | max response [3] -0.489% | Potency [4] | Potency [5] | Potency [14] | Potency [15] | Potency [16] | Potency [6] | Potency [17] | Potency [7] | Potency [18] | Potency [8] | Potency [9] | Potency [19] | Potency [11] | Potency [12] | Potency [13]

CCCCCCOC(=O)CCCCC
inactive: Potency [1] | Potency [2] | Potency [4] | Potency [5] | Potency [14] | Potency [15] | Potency [16] | Potency [6] | Potency [17] | Potency [7] | Potency [18] | Potency [8] | Potency [9] | Potency [19] | Potency [11] | Potency [12] | Potency [13]

C[C@@H]1[C@H](O)[C@@H](C)/C=C/C=C\C=C\C=C\C=C\C=C\C=C\[C@H](O[C@@H]2O[C@H](C)[C@@H](O)[C@H](N)[C@@H]2O)C[C@@H]2O[C@](O)(C[C@@H](O)C[C@@H](O)[C@H](O)CC[C@@H](O)C[C@@H](O)CC(=O)O[C@H]1C)C[C@H](O)[C@H]2C(=O)O (stereo in doubt)
inactive: Potency [1] | Potency [2] | max response [3] -0.557% | Potency [5] | Potency [15] | Potency [16] | Potency [6] | Potency [7] | Potency [8] | Potency [9] | Potency [19] | Potency [11] | Potency [12] | Potency [13]

CCC(Cl)CC(Cl)C(Cl)C(Cl)C(Cl)C(C)Cl (stereo not given)
inactive: viability change, negative = cytotoxic [2] 0.0251% [at 15.8 µM] | cytotoxicity increase [5] 7.76% [at 15.8 µM] | cytotoxicity [15] 2.51% [at 15.8 µM] | cytotoxicity increase [16] 0.801% [at 15.8 µM] | cytotoxicity [7] 0.838% [at 15.8 µM] | cytotoxicity increase [18] 1.37% [at 15.8 µM] | cytotoxicity increase [8] 24.2% [at 15.8 µM] | activity change, negative = cytotoxic [9] -2.19% [at 15.8 µM] | activity change, negative = cytotoxicity [12] 1.09% [at 15.8 µM] | cytotoxicity increase [13] 7.16% [at 15.8 µM]

c1ccc(CCCc2ccncc2)cc1
inactive: Potency [2] | max response [3] -19.7% | Potency [6] | Potency [7] | Potency [8] | Potency [9] | Potency [19] | Potency [12]
active: Potency [5] 12.3 µM

CCCCCCCC(=O)Oc1c(Br)cc(C#N)cc1Br
active: Potency [3] 38.8 µM | Potency [10] 38.8 µM
inactive: Potency [2] | Potency [4] | Potency [5] | Potency [15] | Potency [16] | Potency [6] | Potency [7] | Potency [18] | Potency [8] | Potency [9] | Potency [11] | Potency [12] | Potency [13]

CN1C(CSCC(F)(F)F)Nc2cc(Cl)c(S(N)(=O)=O)cc2S1(=O)=O (stereo not given)
active: Potency [1] 19 µM | Potency [19] 19 µM
inactive: Potency [2] | Potency [4] | Potency [5] | Potency [14] | Potency [15] | Potency [16] | Potency [6] | Potency [17] | Potency [7] | Potency [18] | Potency [8] | Potency [9] | Potency [11] | Potency [12] | Potency [13]

CCCCC(CC)COS(=O)(=O)O (stereo not given)
inactive: Potency [2] | Potency [5] | Potency [14] | Potency [15] | Potency [16] | Potency [6] | Potency [7] | Potency [18] | Potency [8] | Potency [9] | Potency [19] | Potency [13]

NC(=O)c1ccccc1[N+](=O)[O-]
active: Potency [17] 1.78 µM
inactive: Potency [1] | Potency [2] | max response [3] 13.7% | Potency [4] | Potency [5] | Potency [15] | Potency [16] | Potency [6] | Potency [7] | Potency [18] | Potency [8] | Potency [9] | Potency [10] | Potency [19] | Potency [12] | Potency [13]

CCN(CC)c1cccc(O)c1
inactive: Potency [2] | max response [3] 7.38% | Potency [4] | Potency [5] | Potency [14] | Potency [15] | Potency [16] | Potency [6] | Potency [17] | Potency [7] | Potency [18] | Potency [8] | Potency [9] | Potency [10] | Potency [19] | Potency [11] | Potency [12] | Potency [13]
